LANA DNA inh – blocks KSHV LANA C-terminal domain binding to DNA; inhibition, % at 9 µM; AID 504423; 340,000 tested, 0.078% active; MBP-C-LANA/FAM-LBS DNA binding, fluorescence polarization;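 active means highest replicate inhibition at or above 60% at 9 µM, even if other replicates fall short; inactive means all replicates below 60% inhibition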;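 further: 0% = neutral control wells and 100% = 4 µM acridine orange control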
RTF Ca sens act – increases calcium sensitivity of human cardiac regulated thin filaments. P19429+P45379. IANBD-labeled TnC RTF fluorescence at EC20 calcium; 0% EC20 calcium, 100% full calcium. activation, % at 7.2 µM. 340,000 tested, 0.24% active;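 active means activation above the mean over all tested compounds plus 3 SD, cut at about 30% in these data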;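 further: rise in fluorescence read as greater calcium sensitivity of cardiac thin filaments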
RTF Ca sens inh – cardiac RTF calcium desensitization; AID 493244; IANBD-labeled cardiac RTF, Ca2+ fluorescence; P19429+P45379; 340,000 tested, 0.12% active; inhibition, % at 7.15 µM;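 active means inhibition above the mean inhibition of all tested compounds plus 3 SD, cut at about 17% in these data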;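 further: assay run at fixed EC70 calcium of 1.6 mM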
Keap1 Nrf2 FP – inhibitors of human Keap1-Nrf2 protein-protein interaction | Q14145 | Keap1 Kelch-Nrf2 peptide fluorescence polarization, 1536-well | inhibition, % at 9.4 µM | 340,000 tested, 0.15% active | AID 504523; in the data active means inhibition above about 12%;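 further: human Keap1 Kelch domain with fluorescein labeled Nrf2 9mer peptide probe; 0% = neutral control wells and 100% = peptide positive control; higher means more block of Keap1 binding to Nrf2 peptide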
Target sequence (Q14145 whole entry, looked up, the tested form may be a part): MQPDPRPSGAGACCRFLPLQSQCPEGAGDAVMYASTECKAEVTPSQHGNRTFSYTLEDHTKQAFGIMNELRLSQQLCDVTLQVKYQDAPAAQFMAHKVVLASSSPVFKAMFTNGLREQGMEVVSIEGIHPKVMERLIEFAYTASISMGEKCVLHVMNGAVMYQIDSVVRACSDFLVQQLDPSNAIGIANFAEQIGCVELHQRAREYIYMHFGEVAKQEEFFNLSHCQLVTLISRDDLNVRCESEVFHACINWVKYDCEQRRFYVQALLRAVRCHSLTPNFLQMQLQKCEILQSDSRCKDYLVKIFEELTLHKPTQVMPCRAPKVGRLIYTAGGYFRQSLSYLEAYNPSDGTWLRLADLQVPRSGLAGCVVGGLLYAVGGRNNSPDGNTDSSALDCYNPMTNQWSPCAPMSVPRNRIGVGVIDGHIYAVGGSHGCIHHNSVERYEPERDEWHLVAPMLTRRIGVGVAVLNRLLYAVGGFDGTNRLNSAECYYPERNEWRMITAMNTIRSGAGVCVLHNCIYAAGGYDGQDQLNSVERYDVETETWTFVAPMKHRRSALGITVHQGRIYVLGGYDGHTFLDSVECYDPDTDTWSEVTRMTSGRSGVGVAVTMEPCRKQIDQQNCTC
RTF inh confirm – confirmation of inhibitors of cardiac thin filament calcium sensitivity; inhibition, % at 7.15 µM; shares compounds with RTF Ca sens inh; reconstituted cardiac thin filaments, calcium sensitivity fluorescence; 360 tested, 8% active; in the data active means inhibition above about 18%
An asterisk follows results filed as active; / = not tested or not shown. This is a sample that favours compounds with a hit; in the whole collection about 0.5% have one here.

SMILES | LANA DNA inh | RTF Ca sens act | RTF Ca sens inh | Keap1 Nrf2 FP | RTF inh confirm
O=C(O)c1ccc(CNC(=O)c2ccccc2NC(=O)c2cccc([N+](=O)[O-])c2)cc1 | 0 | 2 | 18* | 3 | -4
Cc1cccc(NC(=O)CN2CCCCCC2)c1 | 1 | 1 | 8 | -4 | /
O=C(Nc1ccccc1OC(F)F)c1ccc(-n2cncn2)c([N+](=O)[O-])c1 | 1 | 5 | 87* | -4 | -5
O=C(CN(C(=O)c1csnn1)c1ccc(Cl)cc1)NCCc1ccccc1 | 1 | 8 | -10 | 0 | /
C/C(=N\NC(=O)c1ccncc1)c1cc2ccccc2oc1=O | -1 | 3 | -20 | -6 | /
O=[N+]([O-])c1ccc(Cl)c2c1C1C=CCC1C(c1ccccn1)N2 (stereo unspecified) | -1 | 5 | -10 | -1 | /
CCc1ccc(C2C(C#N)=C(N)SC(N)=C2C#N)s1 | -1 | 19 | -62 | -12 | /
O=c1c(O)cccc2cc(O)c(O)c(O)c12 | 82* | -40 | 87* | -5 | 51*
CCCCCCCCCCCCCCCC(=O)OC(CC(=O)O)C[N+](C)(C)C (stereo unspecified) | 1 | 5 | 18* | 5 | -5
CN(C)S(=O)(=O)N1C(=O)c2ccccc2C1=O | 0 | -2 | -10 | 3 | /
Cc1ccc(S(=O)(=O)N2CCOCC2)cc1NC(=O)COc1ccc(C(=O)c2ccccc2)cc1 | -1 | -4 | 0 | 1 | /
COc1ccc(CN2C(=NC(=O)COc3ccccc3)SC3CS(=O)(=O)CC32)cc1 (stereo unspecified) | -1 | -1 | -2 | -6 | /
COc1ccc(-c2cc(-c3ccc(OC)cc3)[nH]n2)cc1 | 0 | 4 | 17* | -4 | 1
COc1ccc(NC(=O)CC23CC4CC(CC(C4)C2)C3)cn1 | 0 | 0 | 17* | -3 | 2
C=CCN1C(=O)c2ccc(C(=O)OCC(=O)N3CCN(c4ccccc4)CC3)cc2C1=O | 0 | 4 | 21* | 6 | -3
COc1ccccc1-n1c(SCC(=O)Nc2ccc(C)cc2)nc(O)cc1=O | 1 | -1 | 18* | 0 | -2
CCc1cc(C(=O)N=Nc2c(O)[nH]c3ccc([N+](=O)[O-])cc23)c2ccccc2n1 | 0 | -4 | 17* | 0 | -7
O=C(NCc1ccc(F)cc1)c1cccc2c1C(=O)c1ccc(N3CCOCC3)cc1S2(=O)=O | 15 | 12 | -6 | 1 | /
Cc1ccc(C2OC34CCCCCC3C(C#N)(C(=N)O4)C2(C#N)C#N)cc1 (stereo unspecified) | -2 | 6 | -3 | -2 | /
COc1ccccc1CN(C)CC(=O)Nc1ccc(Cl)cc1C(F)(F)F | 1 | 3 | 18* | 0 | -3
COc1cccc(N2CCN(C(=O)CSc3ccc(F)cc3)CC2)c1 | -1 | -2 | -6 | 4 | /
COCCn1c(N)c(N(Cc2ccccc2)C(=O)COc2ccccc2F)c(=O)[nH]c1=O | 3 | -6 | 19* | -5 | -5
COc1cccc(C(=O)Nc2cccc(C(=O)N3CCOCC3)c2)c1 | 0 | -7 | 21* | -1 | -2
Cc1ccc(C)c(NC(=O)CN(C)C(=O)CSC(C)C(=O)Nc2cc(C)on2)c1 (stereo unspecified) | 2 | -6 | 19* | -4 | -1
O=C1CC(=O)N2N=C(c3ccc([N+](=O)[O-])cc3)SC2=N1 | 2 | -1 | 19* | -5 | -3
SMILES | LANA DNA inh | RTF Ca sens act | RTF Ca sens inh | Keap1 Nrf2 FP | RTF inh confirm
COc1ccc(N/C=C2\CCOC2=O)cc1 | -2 | 2 | 1 | 1 | /
Oc1c(Br)cc(Br)cc1C=Nc1cccc2ncccc12 | 3 | -2 | -4 | 3 | /
Cc1cc(C(=O)OC2CCOC2=O)c2ccccc2n1 (stereo unspecified) | 0 | 6 | 19* | -4 | -4
O=C(N/N=C/c1ccc(Br)s1)c1cccc([N+](=O)[O-])c1 | 1 | 2 | 18* | -2 | -1
O=C(Nc1nnc(-c2ccccc2)o1)Nc1ccc(F)cc1F | 1 | -7 | 17* | 1 | 4
O=C(NCc1ccccc1)c1ccc(F)c(S(=O)(=O)N2CCOCC2)c1 | 1 | -29 | 63* | 4 | -1
Cc1cc(-c2ccccc2)n2ncnc2n1 | -2 | 9 | 3 | -2 | /
CCC(=O)N(CC(=O)Nc1sc(C)c(C)c1C(N)=O)C1CCCCC1 | -1 | 0 | -1 | -1 | /
CCCCn1c(SC(C)C(=O)NCC2CCCO2)nc2cc(C(=O)OC)ccc2c1=O (stereo unspecified) | -11 | -4 | 19* | 2 | -4
COC(=O)c1cccc(NC(=O)Nc2ccc(Cl)cc2)c1 | -2 | / | / | -1 | /
CCCCn1c(SC(C)C(N)=O)nc2cc(C(=O)OC)ccc2c1=O (stereo unspecified) | 0 | -3 | -21 | -4 | /
O=C1/C(=C/c2cccs2)COc2ccccc21 | -2 | -7 | 18* | 2 | -3
C[C@H]1CN=C(Nc2ccccc2)N1CCC1CCCCC1 | 2 | 0 | 9 | -7 | /
COc1cc(/C=C2\SC(=Nc3ccccc3)N(CCc3c[nH]c4ccccc34)C2=O)ccc1OC(C)C(=O)O (stereo unspecified) | 2 | -20 | 35* | -3 | 4
Nc1cc2c3c(cccc3c1)C(=O)N(CCN1CCCC1)C2=O | 2 | 14 | -19 | 3 | /
CC1CCCCN1C(=O)c1cc(Cl)ccc1[N+](=O)[O-] (stereo unspecified) | 2 | -2 | 20* | 3 | -2
O=C(O)C(Cc1ccccc1)N1C(=O)/C(=C/C=C/c2ccco2)SC1=S (stereo unspecified) | 106* | -20 | 64* | 26* | 27*
C[C@H]1CN=C(Nc2ccccc2)N1CCCC1CCCC1 | 2 | 1 | 19* | -4 | -2
CCn1nc(C)c([N+](=O)[O-])c1C(=O)NNC(=O)c1ccc(Cl)cc1 | 1 | 8 | -3 | 7 | /
NC(=O)CSc1oc(-c2ccco2)nc1S(=O)(=O)c1ccc(F)cc1 | 2 | -3 | 18* | 2 | -2
CC(C)(C)C(=O)Nc1ncccc1C(O)c1cccc(C(F)(F)F)c1 (stereo unspecified) | 0 | -10 | 19* | 1 | -1
CNC(=O)Oc1ccc2c(c1)[C@]1(C)CCN(C)C1N2C (stereo partly specified) | 0 | 0 | 17* | 0 | -3
COc1ccc(S(=O)(=O)n2ccc(-c3ccc(OCCN(C)c4ccccn4)cc3)n2)cc1 | -1 | -2 | 17* | -2 | -2
CCOC(=O)[C@@H]1[C@H]2COc3cc(OC)ccc3[C@@H]2N2C(=O)N(c3ccccc3)C(=O)[C@@]12C | -1 | -3 | 0 | 0 | /
CC12CC3(C)CC(C)(C1)CC(C(=O)NC(=S)N1CCCC1)(C2)C3 | 2 | 5 | -8 | -6 | /
O=C(OCc1nnc(-c2ccccc2)o1)c1cc(Cl)ccc1[N+](=O)[O-] | 1 | 5 | -7 | -7 | /

High-throughput results: PubChem, several laboratories
